For the first test, the target named is T1, GST-Aq-NF-kB (Amphimedon queenslandica, UniProt A9Y5G7 2-389).
T1 sequence: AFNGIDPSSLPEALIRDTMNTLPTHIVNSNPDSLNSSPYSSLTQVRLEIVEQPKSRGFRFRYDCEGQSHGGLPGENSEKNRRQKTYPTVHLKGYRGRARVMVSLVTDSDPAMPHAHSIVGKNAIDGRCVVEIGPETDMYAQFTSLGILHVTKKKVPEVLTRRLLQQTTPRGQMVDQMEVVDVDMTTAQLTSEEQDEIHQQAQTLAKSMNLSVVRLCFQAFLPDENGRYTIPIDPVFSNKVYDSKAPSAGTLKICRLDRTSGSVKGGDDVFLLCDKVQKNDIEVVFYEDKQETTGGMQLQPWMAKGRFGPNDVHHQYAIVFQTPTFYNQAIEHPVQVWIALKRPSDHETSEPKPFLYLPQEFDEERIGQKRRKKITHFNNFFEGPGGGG
Put plainly: protein-binding microarray (PBM); PBM: ~300 nM protein, 6 mM HEPES pH 7.8, 80 mM KCl, 0.5 mM EDTA, 0.5 mM EGTA, 6% glycerol, 35 ng/ul poly-dIdC, 1% milk, 1 h, room temperature; Ap Aiptasia and Nv Nematostella (sea anemones) / Co Capsaspora / Aq Amphimedon (sponge) / Dm Drosophila / Hu human; RHD is the Rel homology domain; high values mean tight binding. The settings on record: dsDNA, one strand shown.
On to “CCGATTAACATCATTGTCCCTTCTGATGTTAATCGGGTCTTGATTCGCTTGACGCTGCTG”, for which the binding signal worked out at 2.67 z-score.

Regarding “CCGATTAACATCAGGCACTTCCCTGATGTTAATCGGGTCTTGATTCGCTTGACGCTGCTG”, the binding signal came out at 3.6 z-score. Still for that read-out and setting: then “CCGATTAACATCAACGGGTCCCTTGATGTTAATCGGGTCTTGATTCGCTTGACGCTGCTG”, with 2.73 z-score; and “CCGATTAACATCAGTCCCGCACTTGATGTTAATCGGGTCTTGATTCGCTTGACGCTGCTG”, with 2.85 z-score; and “CCGATTAACATCAGGAATTGCCCTGATGTTAATCGGGTCTTGATTCGCTTGACGCTGCTG”, with 4.94 z-score. On to “CCGATTAACATCAGTCCCTAAGCTGATGTTAATCGGGTCTTGATTCGCTTGACGCTGCTG”, for which the binding signal amounted to 4.16 z-score. On the same count and under the same terms, for “CCGATTAACATCAGGAGCTTCCCTGATGTTAATCGGGTCTTGATTCGCTTGACGCTGCTG” the value was 3.47 z-score; for “CCGATTAACATCACAAAAAATCCTGATGTTAATCGGGTCTTGATTCGCTTGACGCTGCTG”, 1.44 z-score; for “CCGATTAACATCAAAAATTTCCATGATGTTAATCGGGTCTTGATTCGCTTGACGCTGCTG”, 1.53 z-score.

Sequence “CCGATTAACATCAGAAAAATTCCTGATGTTAATCGGGTCTTGATTCGCTTGACGCTGCTG” yielded a binding signal of 2.21 z-score.

“CCGATTAACATCAGTTGTCCCGCTGATGTTAATCGGGTCTTGATTCGCTTGACGCTGCTG” came in with a binding signal of 1.16 z-score. On the same count and under the same terms, then “CCGATTAACATCAAAATTTACCATGATGTTAATCGGGTCTTGATTCGCTTGACGCTGCTG”, with 1.07 z-score; and “CCGATTAACATCATAGTCCCATGTGATGTTAATCGGGTCTTGATTCGCTTGACGCTGCTG”, with 2.36 z-score. On to “CCGATTAACATCAGGGCATGCCCTGATGTTAATCGGGTCTTGATTCGCTTGACGCTGCTG”, for which the binding signal came out at 4.01 z-score. The same measure, in the same setting: for “CCGATTAACATCAGGTTATTCCATGATGTTAATCGGGTCTTGATTCGCTTGACGCTGCTG” the value was 1.85 z-score; for “CCGATTAACATCAGGCATGCCCCTGATGTTAATCGGGTCTTGATTCGCTTGACGCTGCTG”, 4.39 z-score; for “CCGATTAACATCAGGACCGTCCCTGATGTTAATCGGGTCTTGATTCGCTTGACGCTGCTG”, 6.42 z-score. Sequence “CCGATTAACATCAGAAAGTTTCCTGATGTTAATCGGGTCTTGATTCGCTTGACGCTGCTG” showed a binding signal of 1.06 z-score. On the same count and under the same terms, for “CCGATTAACATCAGGAAATTTACTGATGTTAATCGGGTCTTGATTCGCTTGACGCTGCTG” the value was 1.54 z-score; for “CCGATTAACATCAAGCCTGTCCCTGATGTTAATCGGGTCTTGATTCGCTTGACGCTGCTG”, 1.77 z-score.

Regarding “CCGATTAACATCAGGAATAACCATGATGTTAATCGGGTCTTGATTCGCTTGACGCTGCTG”, the binding signal was found to be 1.32 z-score. “CCGATTAACATCAAAAAGTTTCCTGATGTTAATCGGGTCTTGATTCGCTTGACGCTGCTG” came in with a binding signal of 1.68 z-score. “CCGATTAACATCAAGAAAATTCCTGATGTTAATCGGGTCTTGATTCGCTTGACGCTGCTG”: the binding signal worked out at 1.97 z-score.

Sequence “CCGATTAACATCAAAAATTCCAGTGATGTTAATCGGGTCTTGATTCGCTTGACGCTGCTG” returned a binding signal of 1.48 z-score. On the same count and under the same terms, then “CCGATTAACATCAGGAATTTTCATGATGTTAATCGGGTCTTGATTCGCTTGACGCTGCTG”, with 1.37 z-score; and “CCGATTAACATCAGGAAAATTCCTGATGTTAATCGGGTCTTGATTCGCTTGACGCTGCTG”, with 2.45 z-score.

The target of another test is GST-Hu-p50 (Homo sapiens, UniProt P19838 7-356). Described as above. The settings on record: dsDNA, one strand shown.
Chain of GST-Hu-p50 (P19838 7-356): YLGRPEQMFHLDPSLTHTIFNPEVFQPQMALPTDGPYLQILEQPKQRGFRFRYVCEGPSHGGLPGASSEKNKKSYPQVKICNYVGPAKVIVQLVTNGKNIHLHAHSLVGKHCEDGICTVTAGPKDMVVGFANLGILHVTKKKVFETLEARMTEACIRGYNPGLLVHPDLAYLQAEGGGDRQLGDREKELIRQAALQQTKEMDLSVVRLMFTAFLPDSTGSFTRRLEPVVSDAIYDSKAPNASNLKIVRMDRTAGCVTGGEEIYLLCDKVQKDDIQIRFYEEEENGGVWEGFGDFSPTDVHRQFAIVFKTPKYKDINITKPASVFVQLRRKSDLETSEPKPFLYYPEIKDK
Sequence “CCGATTAACATCAGGTGATCACCTGATGTTAATCGGGTCTTGATTCGCTTGACGCTGCTG” had a binding signal of 1.9 z-score. On the same count and under the same terms, then “CCGATTAACATCAGGAAACAACCTGATGTTAATCGGGTCTTGATTCGCTTGACGCTGCTG”, with 1.61 z-score; and “CCGATTAACATCAGGAATTTTTATGATGTTAATCGGGTCTTGATTCGCTTGACGCTGCTG”, with 1.39 z-score.

Consider “CCGATTAACATCACGGAATTTCCTGATGTTAATCGGGTCTTGATTCGCTTGACGCTGCTG”, for which the binding signal came out at 1.38 z-score. On the same count and under the same terms, then “CCGATTAACATCAAAATTCCGGGTGATGTTAATCGGGTCTTGATTCGCTTGACGCTGCTG”, with 1.74 z-score.

In the case of “CCGATTAACATCACAAAAATTCCTGATGTTAATCGGGTCTTGATTCGCTTGACGCTGCTG”, the binding signal stood at 1.01 z-score.

Turning to “CCGATTAACATCACAAAAAATCCTGATGTTAATCGGGTCTTGATTCGCTTGACGCTGCTG”, the binding signal was determined as 1.98 z-score. Sequence “CCGATTAACATCAAAAATTTCCATGATGTTAATCGGGTCTTGATTCGCTTGACGCTGCTG” had a binding signal of 1.32 z-score. Regarding “CCGATTAACATCAGAAAAATTCCTGATGTTAATCGGGTCTTGATTCGCTTGACGCTGCTG”, the binding signal stood at 1.71 z-score.

“CCGATTAACATCAAAATTTACCATGATGTTAATCGGGTCTTGATTCGCTTGACGCTGCTG” returned a binding signal of 2.22 z-score.

Regarding “CCGATTAACATCAGGTTATTCCATGATGTTAATCGGGTCTTGATTCGCTTGACGCTGCTG”, the binding signal was found to be 3.32 z-score. The same measure, in the same setting: for “CCGATTAACATCAGAAAGTTTCCTGATGTTAATCGGGTCTTGATTCGCTTGACGCTGCTG” the value was 1.69 z-score; for “CCGATTAACATCAGGAAATTTACTGATGTTAATCGGGTCTTGATTCGCTTGACGCTGCTG”, 1.51 z-score; for “CCGATTAACATCAGGAATAACCATGATGTTAATCGGGTCTTGATTCGCTTGACGCTGCTG”, 2.29 z-score. The same measure, in the same setting: for “CCGATTAACATCAAAAAGTTTCCTGATGTTAATCGGGTCTTGATTCGCTTGACGCTGCTG” the value was 1.42 z-score; for “CCGATTAACATCAAGAAAATTCCTGATGTTAATCGGGTCTTGATTCGCTTGACGCTGCTG”, 1.07 z-score; for “CCGATTAACATCAAAAATTCCAGTGATGTTAATCGGGTCTTGATTCGCTTGACGCTGCTG”, 1.08 z-score.

As to “CCGATTAACATCAGGAATTTTCATGATGTTAATCGGGTCTTGATTCGCTTGACGCTGCTG”, the binding signal worked out at 1.36 z-score.

Take “CCGATTAACATCAGGAAAATTCCTGATGTTAATCGGGTCTTGATTCGCTTGACGCTGCTG”: the binding signal stood at 1.61 z-score.
